SIRT5 block: inhibitors of human sirtuin-5 desuccinylase; 330,000 tested, 1.1% active; inhibition, % at 15 µM; Purified SirT5, succinyl-peptide AMC, trypsin-coupled fluorescence; Q9NXA8; in the data active = inhibition above about 15%
Casp6 inh: inhibitors of human caspase-6; P55212; purified caspase-6, Z-VEID-R110 cleavage fluorescence; inhibition, % at 12.5 µM; 350,000 tested, 0.53% active; AID 686996;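 active = mean inhibition across replicates at least about 35%, with every replicate also reaching that limit, limit read from the data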;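 also: 0% = median of neutral control wells and 100% = no fluorescence left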
ERAP1 HTS inh: ERAP1 (human) enzyme inhibition | 340,000 tested, 0.15% active | Q9NZ08 | recombinant ERAP1, Leu-AMC fluorescence, 60 min | inhibition, % at 10.7 µM;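 active = mean replicate inhibition of at least 30%, or all replicates individually reaching that 30% level; inactive = mean below 30% and not every replicate reaching it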;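 also: 0% = neutral control wells and 100% = L-leucinethiol positive control wells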
GSIS activator: primary screen for activators of insulin secretion dependent on glucose, INS-1E cells, GLuc reporter luminescence. INS-1E GLuc reporter insulin secretion, 2-3 h. 370,000 tested, 0.61% active. activation, % at 16.6 µM;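 active = lowest replicate activation of at least 40%, so every replicate reaches that level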;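 also: 0% = median of neutral control wells and 100% = median of IBMX positive control wells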
FGF22 binding: binders of recombinant human FGF22 by thermal shift. SYPRO orange fluorescence; percent of sucrose octasulfate shift, DMSO zero. activity (Tm shift, normalised), % at 9.99 µM. 340,000 tested, 1.5% active. AID 651658;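 active = mean Tm shift, scaled 0 neutral to 100 positive control, at about 1.3% or above, every replicate too, limit read from the data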
An asterisk follows results filed as active; / = no result shown; ! = not active in a repeat. This is a sample that favours compounds with a hit; in the whole collection about 3.3% have one here.

SMILES	SIRT5 block	Casp6 inh	ERAP1 HTS inh	GSIS activator	FGF22 binding
Cc1ccc(-c2nc(=O)[nH]c3ccccc23)cc1	-1.1	-2.9	1.1	6.3	-0.2
CC(C)(C)[C@H](N)C(=O)N[C@H]1CCC2C3CC=C4C[C@@H](O)CC[C@]4(C)C3CC[C@@]21C (some centres undefined)	-0.2	-3.7	-0.5	202.5*	-0.3
C[C@H]1CN([C@@H](C)CO)C(=O)Cc2cc(NS(=O)(=O)c3ccc(Cl)cc3)ccc2O[C@@H]1CN(C)Cc1ccc(Cl)c(Cl)c1	15.1*	/	-2.3	27.9	0.2
COc1ccc(S(=O)(=O)Nc2cccc3c2O[C@@H](CN(C)S(=O)(=O)c2ccc(OC)cc2)[C@H](C)CN([C@H](C)CO)C3=O)cc1	-1.4	-2.8	-2.5	5.0	0.0
O=C(CCC(=O)c1ccc(Br)cc1)Nc1cccnc1	/	0.0	/	-3.7	-0.1
O=C1NC(=O)/C(=C\c2ccc(Oc3ccc([N+](=O)[O-])cn3)cc2)S1	/	/	/	-37.8	/
CC(=O)NS(=O)(=O)c1ccc(NC(=O)c2ccc(-n3nc(C)cc3C)cc2)cc1	-0.7	0.3	-3.3	6.0	43.1*
CN(C)C(=O)[C@H]1[C@H](CO)[C@H]2Cn3c(ccc(-c4ccccc4)c3=O)[C@H]2N1CCC(F)(F)F	4.6	2.2	-0.4	-3.3	-0.4
COc1ccc2c3c([nH]c2c1)[C@@H](CO)N(C(C)=O)CC31CN(Cc2ccccc2Cl)C1	0.4	2.3	0.3	-1.6	/
O=C([C@@H]1[C@@H](CO)[C@@H]2Cn3c(ccc(-c4ccncc4)c3=O)[C@@H]2N1CCC(F)(F)F)N1CCCCC1	-0.9	-3.7	-5.4	8.2	-0.1
COc1ccc(NC(=O)CSc2nc3nc(C)cc(C)c3c(=O)[nH]2)cc1	-3.1	-0.2	-3.0	2.8	-0.4
Cc1nnc(NC(=O)c2ccc(F)c(S(=O)(=O)N3CCOCC3)c2)s1	/	0.9	1.2	/	43.1*
CC(CN1CCCCC1)C(=O)NNC(=O)C12CC3CC(CC(C3)C1)C2 (centres undefined)	9.2	42.9*	-10.5	7.2	0.0
Cn1c(SCC(=O)NCC2CCCO2)nnc1-c1ccc(Cl)cc1 (centres undefined)	19.2*	-1.0	1.7	-2.4	0.1
COc1ccc2c3c(n(C)c2c1)[C@@H](CO)N(Cc1nccs1)CC31CCN(C(=O)CC2CC2)CC1	/	/	/	-24.4	/
CCOC(=O)[C@]12CCC=C1N(Cc1ccc(Cl)cc1Cl)C(=O)[C@H](CC(=O)NCc1cccc(C(F)(F)F)c1)C2	-6.7	-0.3	-0.3	9.3	1.4*
C[C@@H]1CCCCO[C@@H](CN(C)S(=O)(=O)c2ccc(F)cc2)[C@@H](C)CN([C@H](C)CO)C(=O)c2cc(NC(=O)CCC(F)(F)F)ccc2O1	-0.3	-2.5	-2.3	13.8	-0.1
Cc1noc(C)c1NC(=O)Nc1ccc2c(c1)C(=O)N([C@H](C)CO)C[C@@H](C)[C@@H](CN(C)Cc1ccncc1)OCCCC[C@@H](C)O2	-4.2	0.0	-0.2	0.1	-0.4
Cc1cccc(-c2ccc([C@@H]3[C@H](CO)N4CCCCN(C(=O)NC(C)C)C[C@@H]34)cc2)c1	-2.8	4.4	-0.2	-6.4	0.6
CCS(=O)(=O)N[C@H]1C=C[C@@H](CC(=O)Nc2ccc(-c3ccccc3)cc2)O[C@@H]1CO	1.6	16.5	4.3	4.3	0.7
O=C(O)c1cc(NN=C2c3ccccc3-c3ccccc32)ccc1Cl	-14.4	23.9	30.7*	-9.7	0.4
C[C@@H]1CN([C@@H](C)CO)C(=O)c2cc(NC(=O)Nc3ccc(F)cc3)ccc2O[C@@H](C)CCCCO[C@@H]1CN(C)Cc1ccncc1	/	/	/	-24.2	-0.6
CCCNC(=S)N1CCC(NC(=O)c2ccc(C)cc2)CC1	24.7*	-4.3	2.4	/	-0.2
CCOc1ccccc1NC(=O)CN(C)S(=O)(=O)c1cnc[nH]1	-2.3	3.2	2.3	-2.6	0.1
Cc1cc(NC(=O)c2ccccc2F)n(-c2nc3ccccc3[nH]2)n1	/	/	/	64.3*	/
SMILES	SIRT5 block	Casp6 inh	ERAP1 HTS inh	GSIS activator	FGF22 binding
CN1CCN(C(=O)C2=C[C@H](C3CCCCC3)C[C@H](OCc3ccc(CO)cc3)O2)CC1	29.7*!	-0.2	3.8	4.0	0.3
C=CCNc1nc(N)c([N+](=O)[O-])c(NCCO)n1	-0.9	0.0	-0.2	81.9*	-0.2
Cc1ccccc1-c1ccccc1[C@H]1[C@@H](C#N)N(C(=O)c2ccccc2)[C@@H]1CO	26.2*	0.4	0.2	/	-0.6
CC(=O)c1cccc(NC(=O)C(=O)Nc2cccc3ccccc23)c1	-1.7	-3.0	2.5	2.4	43.4*
CC(C)CCNC(=O)C1CCN(S(=O)(=O)c2ccc3nc4c(c(C(=O)O)c3c2)CCCCC4)CC1	0.5	3.6	-5.8	2.9	-0.2
CCN(CC)c1ccc(CNc2nc3ccccc3n2C)cc1	-6.0	3.2	-1.9	-53.1	42.9*
Cc1ccc(C)c(S(=O)(=O)Nc2ccc3oc(C)c(C(=O)O)c3c2)c1	8.3	69.2*	4.4	4.4	0.0
CCOc1ccc(CN(C)CC(=O)Nc2cc(OC)c([N+](=O)[O-])cc2C)cc1	-3.2	-2.1	-1.2	-12.4	0.0
C[C@H](CO)N1C[C@H](C)[C@@H](CN(C)C(=O)c2ccccc2)OCCCC[C@H](C)Oc2ccc(NS(=O)(=O)c3cccs3)cc2C1=O	3.1	1.2	2.4	-15.9	-0.4

High-throughput results deposited in PubChem BioAssay by Broad Institute.
